# IMPase Li cell – cell-permeable IMPase inhibitors with lithium potentiation | AID 1457 | Potency, µM (top dose mostly 59.4 µM), inactives show at the highest dose activity, negative = IMPase inhibition, usual class: inhibitors | CHO-M1 cells, IP1 TR-FRET (IP-One), carbachol + lithium | 210,000 tested, 0.35% active;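 also: IP1 builds up when IMPase is blocked and the TR-FRET signal falls; potency is read from the fitted curve at half-maximal effect; plate controls were basal vehicle for no effect and high inhibitor control for full effect; nearly all actives have a fitted effect of over 50% in size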
#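 Lithium-sensitised IP1 accumulation assay; M1-expressing CHO cells treated 30 min at 37C with compound. Competitive antibody detection by time-resolved FRET followed a 10 min room-temperature lysis step.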
# ALOX12 inhib – inhibitors of human 12-lipoxygenase (ALOX12) | AID 1452 | purified 12-hLO, xylenol orange hydroperoxide absorbance | 150,000 tested, 0.12% active | Potency, µM (top dose mostly 57.1 µM), for inactives: at the highest dose activity change, negative = inhibition, usual class: inhibitors | P18054; also: potency is read from the fitted curve at half-maximal effect; nearly all actives have a fitted effect of over 55% in size
#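 Hydroperoxide formation by human 12-lipoxygenase from 40 uM arachidonic acid was followed colorimetrically via ferric-xylenol orange complex, using the 573/405 nm absorbance ratio. Enzyme concentration was 150 nM, with 30 min reaction at room temperature.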
# PNC assembly inh – inhibitors of perinucleolar compartment assembly. PC3M PTB-GFP, PNC prevalence imaging, 16 h; active compounds read low. activity change (PNC), negative = inhibition, % at 10 µM. 140,000 tested, 3.1% active. AID 2417;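 active = readout at or below -70, meaning at least 70% loss of cells showing the perinucleolar compartment, a nuclear body marking cancer cells; inconclusive = readout between -30 and a set limit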;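 also: plate controls were DMSO wells for no effect and camptothecin positive control wells for full effect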
#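 Read-out is percentage of cells bearing a perinucleolar compartment, from automated 20x imaging of fixed, Hoechst-stained PC3M PTB-GFP cells. Cells were seeded 4 h, then exposed 16 h to compound (23 nl of library stock) in duplicate plates.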
# IMPase inh – membrane-permeable compound that blocks inositol monophosphatase. CHO-M1 cells, IP1 accumulation, HTRF TR-FRET ratio. AID 901. inhibition (IP1 accumulation), % at 46.1 µM. 120,000 tested, under 10 active. P97697; active = well fitted curve in the direction sought with a large enough effect in the signal ratio, not every such curve was filed as active; inconclusive = small, poorly fitted or top-dose-only effect, or a change in a side signal; inactive = no such curve, though single readings can be large or run the other way; the % refers to the signal ratio;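 also: cells stimulated with carbachol in lithium chloride buffer; plate controls were DMSO basal wells for no effect and reference inhibitor wells for full effect; higher means more IMPase inhibition seen as more IP1 and lower FRET ratio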
# Target sequence (P97697 whole entry, looked up): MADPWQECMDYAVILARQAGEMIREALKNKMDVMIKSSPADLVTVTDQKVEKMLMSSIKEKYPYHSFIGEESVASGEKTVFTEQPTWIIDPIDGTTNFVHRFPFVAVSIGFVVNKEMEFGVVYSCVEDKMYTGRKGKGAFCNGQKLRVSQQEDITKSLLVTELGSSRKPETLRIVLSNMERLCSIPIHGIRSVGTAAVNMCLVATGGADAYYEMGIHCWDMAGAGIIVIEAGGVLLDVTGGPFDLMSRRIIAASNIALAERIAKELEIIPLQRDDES
#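 The IP-One HTRF competitive assay in carbachol-stimulated CHO-M1 cells quantifies cellular IP1. Compounds spanned up to 46 uM final, and activity is expressed as AC50 from concentration-response fits of the ratio and donor data.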
# An asterisk follows results filed as active; ? = inconclusive; · = not tested or not shown; [ ] = dose if it differs, or a comment. This excerpt belongs to a sample that is enriched for hits. Unless noted, calls follow the shape of the dose curve; as a rule, active = well fitted curve in the direction sought with a large enough effect; inconclusive = small, poorly fitted or top-dose-only effect, or another doubt; inactive = no such curve, though single readings can be large; an effect the other way counts as inactive or inconclusive. Unless noted, % is scaled to controls: 0 for no effect and ±100 for the full control effect.
SMILES,IMPase Li cell,ALOX12 inhib,PNC assembly inh,IMPase inh
CC1CCC(C(=O)O)([C@H](Br)C(=O)O)CC1 (stereo partly specified),-6.6%,-2.1%[11.4 µM],·,·
CCOC(=O)C1=C(C)NC(=O)NC1c1ccc(OCC(N)=O)cc1 (stereo unspecified),1.2%,3.7%,-100.0*,-7.0
COc1ccc2[nH]c3c(=O)n(Cc4ccc(C(=O)NCC5CCCO5)cc4)c(=S)[nH]c3c2c1 (stereo unspecified),-0.7%,·,·,·
CCOC(=O)CNC(=O)O[C@@H]1C(=O)c2cc(OC)ccc2O[C@H]1c1ccc(OC)c(Br)c1,4.4%,·,·,·
CC(C)C(=O)N1CCN(c2ccc(NC(=O)c3cccs3)cc2)CC1,10.7%,0.1%,-100.0*,-3.7
CCC(C)(C(=O)NC1CCCC1)N(Cc1cccs1)C(C)=O (stereo unspecified),5.4%,-0.5%,-100.0*,10.4
Cc1nnc(NC(=O)c2ccc3c(c2)C(=O)N(CC2CCCO2)C3=O)s1 (stereo unspecified),1.4%[38.3 µM],1.8%,-90.0*,-2.0
COc1cc(-c2nnc(-c3cc(OC)c(OC)c(OC)c3)o2)cc(OC)c1OC,5.9%,4.4%,-100.0*,-5.6
N=C1N(/N=C/c2ccccc2)C(=Nc2ccccc2)C(=S)N1c1ccccc1,10.9%,-1.7%,-100.0*,-2.9
COc1cc(C(=O)NCC(c2ccco2)N(C)C)cc(OC)c1OC (stereo unspecified),-2.1%,0.3%,8.5,-7.2
CCNc1c(C(=O)O)ccc2c1C(=O)c1ccccc1C2=O,48.4%,0.8%,-84.6*,11.2
CCCc1nc2oc3c(NCCOCCO)ncnc3c2c2c1COC(C)(C)C2,-6.4%[38.3 µM],-4.2%,-111.2*,-1.2
CCOC(=O)Cn1c(S(=O)(=O)Cc2ccccc2Cl)nc(-c2ccccc2)c1-c1ccccc1,14.0%[38.3 µM],-6.3%,-83.6*,-10.6[1.84 µM]
O=C(NCCNS(=O)(=O)c1ccccc1Cl)c1cc(OCC(F)(F)F)ccc1OCC(F)(F)F,-0.7%[38.3 µM],-7.2%,19.7,1.3
Cc1cc(C)n(-c2nc(N(c3ccccc3)c3ccccc3)nc(-n3nc(C)cc3C)n2)n1,24.0%,13.8%,-100.0*,-10.9
CCOC(=O)c1c(NC(=O)Cn2nc(C(F)(F)F)cc2C)sc(C)c1C,-4.9%,-0.8%,7.9,0.3
COc1ccccc1N=CC1=C(O)CC(c2ccccc2)CC1=O (stereo unspecified),4.1%,2.1%,?,4.3
CCOC(=O)c1[nH]c(C)c(C(=O)OCC(=O)N(C)C2CCS(=O)(=O)C2)c1C (stereo unspecified),-6.6%,·,·,·
CC(/C=N/NC(=O)c1cc(-c2ccncc2)nc2ccccc12)=C\c1ccco1,12.8%[38.3 µM],-1.9%,-87.1*,0.1
CN(C)c1ccc(NC(=O)CCSc2nc(-c3ccco3)cc(C(F)(F)F)n2)cc1,·,·,·,1.4
C=C(C)C(=O)C1CCCCC1,5.7%,·,·,·
CC(C)N(Cc1nc(-c2ccccc2)no1)C(=O)CCCN1C(=O)c2ccccc2C1=O,-3.3%[38.3 µM],-6.8%,11.4,10.1
O=C(SCc1cccc2ccccc12)c1ccc(Cl)cc1,-1.2%,-1.9%[11.4 µM],·,·
Cc1ccccc1C(=O)Nc1ccc2c(C#N)c3nc4ccccc4nc3n2c1,-0.2%,-2.5%,13.8,·
N/C(=N\OC(=O)C(c1ccccc1)c1ccccc1)c1ccccn1,6.9%,-2.6%,?,·
SMILES,IMPase Li cell,ALOX12 inhib,PNC assembly inh,IMPase inh
COc1ccc(OC)c(NC(=O)Cn2cccc2)c1,-0.3%[38.3 µM],-3.5%,-3.0,-5.2
Cc1nc2nc(SCC(=O)O)nn2c(C)c1Cc1ccccc1Cl,-1.5%,·,·,·
CCOc1ccc(N2C(=O)CSC2c2ccncc2)cc1 (stereo unspecified),4.5%,-3.0%,-100.0*,-3.8
CCCS(=O)(=O)c1nc(S(=O)(=O)c2ccc(C)cc2)c(NCCN2CCOCC2)s1,9.9%[38.3 µM],-6.2%,-106.7*,-2.8
CCC(C=C[C@@H]1OC(=O)C=C[C@H]1C)=C[C@H](C)CC=CC(C)=C[C@@H](C)C(=O)[C@@H](C)[C@H](O)[C@@H](C)CC(C)=CC(=O)O,11.4%,-1.2%[0.00818 µM],·,·
CCN(Cc1ccccc1)C(=O)CS(=O)(=O)c1ccccc1,-5.4%,·,·,·
Cc1ccc(C2=NN(S(C)(=O)=O)C(c3cccs3)C2)cc1 (stereo unspecified),1.8%[38.3 µM],-1.7%,72.5,0.7
CC(C)(C)C(=O)Nc1ccccc1C(=O)Nc1ccccn1,3.0%,3.1%,-100.0*,-5.6
COc1ccccc1-c1nn2c(C(F)(F)F)nnc2s1,7.94µM*,-5.2%,29.9,-1.3
CC(=O)Nn1cc2c(c1-c1ccccc1)c(=O)n(C)c(=O)n2C,-7.1%[38.3 µM],-3.0%,-137.9*,-5.4
S=c1[nH]nc(-c2ccc3ccccc3n2)n1-c1cc(Cl)cc(Cl)c1,10µM*,-0.7%,-17.3,-20.2
C=CCC(C)(O)C#Cc1ccccc1 (stereo unspecified),-8.7%,4.5%,·,·
Cc1ccc(C(c2c(O)nc3n(c2=O)CCS3)c2c(O)nc3n(c2=O)CCS3)cc1,-5.4%,-7.7%,-80.7*,·
CCC(Sc1nnnn1-c1ccccc1)C(=O)Nc1nc2ccccc2s1 (stereo unspecified),13.6%,-9.8%,-100.0*,4.5
COc1ccc(N2C(=O)CSC2c2cccs2)cc1 (stereo unspecified),6.7%,0.0%,-113.8*,·
COc1ccc2c(c1)c(CCN1C(=O)c3ccccc3C1=O)cn2C(=O)c1ccco1,8.91µM*,-3.3%,-3.5,-10.3
COc1ccc2nc(NCN3C(=O)c4ccccc4C3=O)sc2c1,-5.5%,-1.2%[11.4 µM],·,·
N#CC1=C(N)NC(SCc2ccccc2)=C(C#N)C12CCCC2,0.5%,-26.7%,-113.4*,·
CCOC(=O)c1c(NC(=O)COC)sc(C(C)=O)c1C,14.8%[38.3 µM],-0.4%,-6.3,-11.7
Cc1cc(NC(=O)COC(=O)COc2cccc3c2OC(C)(C)C3)no1,-3.3%[38.3 µM],-6.2%,-20.9,-0.5
Cc1ccc(C)c(S(=O)(=O)Nc2ccc(C(N)=O)cc2)c1,2.8%,·,·,·
COC(=O)N/N=C/c1c(C)nn(-c2cccc(Cl)c2)c1Cl,9.4%,-1.7%,-94.2*,-6.5
Cc1cc(C)c(C)c(S(=O)(=O)NCCC(=O)O)c1C,·,-2.7%,·,·
CC(=O)c1sc(NC(=O)c2ccccc2)nc1-c1ccccc1,12.1%,·,·,·
CCC(C)NC(=O)CSc1nc2ccccc2c(=O)n1Cc1ccc(OC)cc1 (stereo unspecified),-22.1%[38.3 µM],2.0%,?,1.4
SMILES,IMPase Li cell,ALOX12 inhib,PNC assembly inh,IMPase inh
COCCn1c(SCC(=O)c2ccc3c(c2)OCCO3)nnc1-c1ccco1,27.1%[38.3 µM],1.0%,45.9,-3.7
COc1cc(S(=O)(=O)NCC2CCCO2)ccc1Br (stereo unspecified),25.5%[38.3 µM],7.5%,-112.1*,5.3
Cc1ccsc1/C=N/NC(=O)c1cc(-c2ccncc2)nc2ccccc12,10.0%,5.2%,-109.0*,·
Cn1c(=O)[nH]c(=O)c2c1nc(NCCCn1ccnc1)n2Cc1ccccc1,26.3%[38.3 µM],0.2%,-102.3*,-2.5
C=CCSc1nnc(Cc2c(C)[nH]c3ccccc23)o1,3.1%,2.5%,-22.9,-11.5
CCOC(=O)CCN1CCN(C(=O)c2ccc(-n3c(=O)c(=O)[nH]c4ccccc43)cc2)CC1,·,-4.2%,·,·
CCN(CC)C(=O)CSc1nc(N)c(C#N)c(-c2cccs2)c1C#N,-29.6%,-0.7%,?,-1.8
COC(=O)Cn1cc([N+](=O)[O-])nc1C,-4.9%,·,·,·
C[C@H](CC(=O)O)C(C(=O)O)C(=O)O,-9.6%,0.0%[11.4 µM],·,·

# Screening data deposited in PubChem BioAssay by National Center for Advancing Translational Sciences (NCATS).
